Reference: PubChem BioAssay (NCI)
This is part of a sample that, as a whole, favours compounds with a hit. Of some 83,000 tested, about 20% had one in any assay.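 Step 1: grow cells in 96-well plates. Step 2: add test compound at a single concentration. Step 3: incubate 48 h. Step 4: record percent growth.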 Activity calls are given as the source filed them. Rule for the calls: active = growth percent below 10; inactive = the rest.

These compounds were tested on HL-60(TB) leukemia (assay: NCI-60 one-dose screen, 48 h (100 = growth as untreated, 0 = no growth, -100 = all killed)). Details: 10 µM unless noted.

| SMILES | growth |
| --- | --- |
| COc1ccc(N=Cc2c(O)ccc3c2oc2cc(Cl)c(O)c(Cl)c23)cc1 | 86.6% (inactive) |
| O=C(Cn1cncn1)Nc1ccc(-c2nc3ccccc3s2)cc1 | 102% (inactive) |
| COc1ccc(C2=NN(c3ccc(S(N)(=O)=O)cc3)C(c3cn(-c4ccccc4)nc3-c3ccc(Cl)cc3)C2)cc1 (stereo not given) | 84.5% (inactive) |
| CCOC(=O)N1C/C(=C/c2ccc(F)cc2)C(=O)/C(=C/c2ccc(F)cc2)C1 | 4.58% (active) |
| CC1=C(C(=O)Nc2ccccc2)C(c2ccc3c(c2)OCCO3)NC(=O)N1 (stereo not given) | 106% (inactive) |
| COc1cc(OC)c2c(=O)cc(-c3ccccc3)oc2c1 | 72% (inactive) |
| Nc1cc(C(F)(F)F)c(-c2cc(N3CCOCC3)nc(N3CCOCC3)n2)cn1 | -41.3% (active) |
| N#Cc1c(-c2ccccc2)nc(SCC(=O)Nc2nc(-c3ccc(Cl)cc3)cs2)[nH]c1=O | 96.1% (inactive) |
| COc1ccc(-c2nc3c(c(C)nn3-c3ccc(F)cc3)c(=O)[nH]2)cc1 | 70% (inactive) |
| COc1cc(C2C=C(c3ccc(Cl)c(Cl)c3)N=C3SC(C)=CN32)cc(OC)c1OC (stereo not given) | 61.6% (inactive) |
| CCCCCCNC(=O)c1cc(NCc2cc(O)ccc2O)ccc1O | -6.21% (active) |
| O=C(Cc1ccc([N+](=O)[O-])cc1)Oc1ccccc1 | 105% (inactive) |
| C=C(C)[C@@H]1CC[C@]2(C(=O)O)CC[C@]3(C)[C@H](CC[C@@H]4[C@@]5(C)C[C@@H](CC#Cc6ccccc6)C(=O)C(C)(C)[C@@H]5CC[C@]43C)[C@@H]12 | 3.03% (active) |
| O/N=C/c1ccncc1 | 110% (inactive) |
| COc1cccc(-c2nc(-c3ccc(NC(=O)C(C)C)cc3)[nH]c2-c2ccnc(Br)c2)c1 | -23.4% (active) |
| O=C(/C(=C(\C(=O)c1ccccc1)c1ccccc1)c1ccccc1)c1ccccc1 | -1.48% (active) |
| COc1ccc(-c2nc3ccc(-c4nc5ccc(N6CCN(c7ccncc7)CC6)cc5[nH]4)cc3[nH]2)cc1OC | 35.3% (inactive) |
| C#CC#CC#CC#CC#CC#CC#CC#CC[C@@H]1OC[C@@H](COC(=O)O[C@@H](C(=O)O[C@H]2C[C@@]3(O)[C@@H](OC(=O)c4ccccc4)[C@@H]4[C@]5(OC(C)=O)CO[C@@H]5C[C@H](O)[C@@]4(C)C(=O)[C@H](OC(C)=O)C(=C2C)C3(C)C)[C@@H](NC(=O)c2ccccc2)c2ccccc2)O1 | 2.63% (active) |
| CCC(C)C1NC(=O)c2nc(oc2-c2ccccc2)-c2csc(n2)-c2csc(n2)-c2nc(oc2C)-c2coc(n2)CNC(=O)C(C(C)CC)NC1=O (stereo not given) | -69.7% (active) |
| O=C(Nc1ccccc1)Oc1cccc2cccnc12 | 57.3% (inactive) |

| SMILES | growth |
| --- | --- |
| COc1cc(C2CC(c3cccc(Nc4ccncc4)c3)=NN2c2ccccc2)cc(OC)c1OC (stereo not given) | -43.8% (active) |
| Cc1noc(C)c1-c1cc(O)cc(C(O)c2ccccc2)c1 (stereo not given) | 10% (inactive) |
| Cc1[nH]c(/C=C/C(=O)c2ccc(C(F)(F)F)c(F)c2)c(C)c1C(=O)NCC(C)C | 98.5% (inactive) |
| C=CCOc1ccc2c(c1)CC[C@@H]1[C@@H]2CC[C@@]2(C)[C@H]1CC[C@]2(C)O | 74.6% (inactive) |
| Cc1cc2c(cc1C)[n+](Cc1ccc3ccccc3n1)cn2Cc1ccc2ccccc2n1 | -49.8% (active) |
| CCN(CC)CCCC(C)Nc1ccnc2c(OC)cccc12 (stereo not given) | 52.6% (inactive) |
| Cc1ccc(C(C)C)cc1NC(=O)Nc1ccc([N+](=O)[O-])cc1 | -8.6% (active) |
| O=C(CCCCCCCCC(=O)Nc1cccc(C2=NCCN2)c1)Nc1cccc(C2=NCCN2)c1 | 81.9% (inactive) |
| CSc1nc2ccc(C)cc2cc1/C=C1/C=C(c2ccccc2)NC1=O | 87.4% (inactive) |
| COc1ccc2c(c1)[n+](=O)c(C(=O)/C=C/c1cc(OC)c(OC)c(OC)c1)c(C)n2[O-] | 42.6% (inactive) |
| Cc1nc(N)nc(SCc2ccccc2)c1Br | 53.2% (inactive) |
| COc1cc2cc(Oc3ccc(NC(=O)Nc4cc(C(F)(F)F)cc(C(F)(F)F)c4)cc3)c(C)nc2cc1OCCN1CCCCC1 | -2.13% (active) |
| COc1cc2oc(-c3ccc(O)cc3)cc(=O)c2c(O)c1-c1c(OC)cc(O)c2c(=O)cc(-c3ccc(O)cc3)oc12 | 0.122% (active) |
| Nc1ncnc2c1ncn2C1OC(COC(c2ccccc2)(c2ccccc2)c2ccccc2)C(O)C1O (stereo not given) | 8.77% (active) |
| CCc1ccc(-c2nnc(COc3ccc(-c4nc5ccccc5[nH]4)cc3OC)o2)cc1 | 78.4% (inactive) |
| C(=C(\C1=NCCN1)n1ccc2ccccc21)/c1ccccc1 | 96.8% (inactive) |
| Cc1oc(-c2ccccc2Cl)cc1C(=O)Nc1ccc(S(N)(=O)=O)cc1 | 102% (inactive) |
| Cn1ccnc1C(=O)/C=C/c1ccc(CC(=O)Nc2cc(C(F)(F)F)cc(C(F)(F)F)c2)cc1 | 16.1% (inactive) |
| COc1ccc(S(=O)(=O)N(C)c2oc(-c3ccc(Cl)cc3)nc2C#N)cc1 | 63.9% (inactive) |
| COc1ccc(Br)cc1NC(=O)Nc1cccc2c1ccn2Cc1ccnc(N)c1 | 10.5% (inactive) |
